In PubChem BioAssay (NCI) one finds growth data, which are given here for seven compounds.

Among the test systems are SR leukemia; RPMI-8226 leukemia; OVCAR-8 ovarian; OVCAR-5 ovarian; OVCAR-4 ovarian; SK-OV-3 ovarian; IGROV1 ovarian; OVCAR-3 ovarian; HS 578T breast; NCI/ADR-RES ovarian; T-47D breast; BT-549 breast; MDA-MB-435 melanoma; SW-620 colon; MCF7 breast; HCT-116 colon; HCC-2998 colon; KM12 colon.
Common to all, as to experiment: NCI-60 one-dose screen, 48 h (100 = growth as untreated, 0 = no growth, -100 = all killed)
What all share (settings): 10 µM unless noted

Where “and” joins values, the source holds several entries; their conditions need not be identical. Equal values may be shown once. Compounds without any hit were thinned out: in the full panel of roughly 83,000, 20% have a hit.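 48-hour exposure, single concentration, 96-well plates; percent growth endpoint where 0 means no net growth. Active: below 10.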 Calls of active or inactive are those of the source.

As for `COc1cc(C(=O)c2ccccc2C(=O)O)c(OC)c2c1CCCC2`, the growth in the assay on SR leukemia is 67.3% (inactive) and 94.9% (inactive); in the assay on RPMI-8226 leukemia, 108% (inactive) and 93.7% (inactive); with OVCAR-8 ovarian, 104% (inactive) and 101% (inactive); with OVCAR-5 ovarian it was 112% (inactive) and 106% (inactive); with OVCAR-4 ovarian, 99.3% (inactive) and 98.9% (inactive); in the assay with SK-OV-3 ovarian, 113% (inactive) and 106% (inactive). The growth in the assay on IGROV1 ovarian was 127% (inactive) and 105% (inactive); in the assay with OVCAR-3 ovarian, 93.3% (inactive) and 105% (inactive); in the assay with HS 578T breast, 103% (inactive) and 112% (inactive); with NCI/ADR-RES ovarian, 103% (inactive) and 104% (inactive); with T-47D breast it was 90.9% (inactive) and 95.7% (inactive); in the assay on BT-549 breast, 95.8% (inactive) and 101% (inactive). Further, the growth with MDA-MB-435 melanoma is 100% (inactive) and 107% (inactive); with SW-620 colon, 98.2% (inactive) and 106% (inactive); in the assay with MCF7 breast, 97.4% (inactive) and 99.5% (inactive); in the assay on HCT-116 colon, 95.6% (inactive) and 95.4% (inactive); in the assay on HCC-2998 colon, 107% (inactive) and 101% (inactive); in the assay with KM12 colon, 98.7% (inactive) and 104% (inactive).

For the compound `O=C(/C=C/c1ccccc1)c1cccs1`, the growth with SR leukemia is 94.9% (inactive) and 24.1% (inactive); in the assay on RPMI-8226 leukemia, 49.3% (inactive) and 6.44% (active); in the assay on OVCAR-8 ovarian, 97.5% (inactive) and 94% (inactive); in the assay on OVCAR-5 ovarian, 93.2% (inactive) and 108% (inactive); in the assay on OVCAR-4 ovarian, 97.7% (inactive) and 87.3% (inactive); in the assay on SK-OV-3 ovarian it was 104% (inactive) and 112% (inactive). Moreover, the growth was 104% (inactive) and 116% (inactive) with IGROV1 ovarian; 97% (inactive) and 117% (inactive) in the assay with OVCAR-3 ovarian; 100% (inactive) in the assay on HS 578T breast; 99.5% (inactive) and 100% (inactive) in the assay on NCI/ADR-RES ovarian; 97.3% (inactive) and 104% (inactive) in the assay on T-47D breast; 104% (inactive) and 107% (inactive) in the assay on BT-549 breast. The growth in the assay on MDA-MB-435 melanoma is 88.9% (inactive) and 85.1% (inactive); with SW-620 colon, 84.6% (inactive) and 98.3% (inactive); with MCF7 breast, 29.1% (inactive) and 21.7% (inactive); in the assay with HCT-116 colon, 74% (inactive) and 57.3% (inactive); in the assay with HCC-2998 colon it was 97.3% (inactive) and 130% (inactive); with KM12 colon it was 69.6% (inactive) and 70% (inactive).

As to `COc1ccccc1/C=C/C(=O)/C=C/c1ccccc1OC`, the growth is 16.2% (inactive) and 7.78% (active) with SR leukemia; 7.24% (active) and 1.3% (active) in the assay with RPMI-8226 leukemia; -25.9% (active) and 16.5% (inactive) in the assay on OVCAR-8 ovarian; -15.7% (active) and -6.94% (active) with OVCAR-5 ovarian; 20.6% (inactive) and 13% (inactive) with OVCAR-4 ovarian; 5.47% (active) and 14.6% (inactive) with SK-OV-3 ovarian. Further, the growth in the assay on IGROV1 ovarian is -53.8% (active) and -46.1% (active); with OVCAR-3 ovarian, -29.1% (active) and -36.7% (active); in the assay with HS 578T breast, -0.48% (active) and 50.4% (inactive); in the assay on NCI/ADR-RES ovarian, -2.31% (active) and 18.6% (inactive); in the assay with T-47D breast, -41.1% (active) and 4.16% (active); with BT-549 breast it was -51.9% (active) and -30.6% (active). The growth is -30.8% (active) with MDA-MB-435 melanoma; -27.1% (active) and -20% (active) in the assay with SW-620 colon; 5.62% (active) and 17.9% (inactive) in the assay with MCF7 breast; -81.7% (active) and -87.1% (active) with HCT-116 colon; -84% (active) and 2.03% (active) with HCC-2998 colon; -60% (active) and -45.2% (active) with KM12 colon.

`Clc1ccc(Nc2nc(Nc3ccc(Cl)cc3)nc(Nc3ccc(-c4cc(-c5cccc(Cl)c5)on4)cc3)n2)cc1`: the growth was -9.82% (active) in the assay with SR leukemia; 87% (inactive) in the assay on RPMI-8226 leukemia; 85.5% (inactive) in the assay on OVCAR-8 ovarian; 71.4% (inactive) in the assay with OVCAR-5 ovarian; 101% (inactive) in the assay with OVCAR-4 ovarian; 103% (inactive) with SK-OV-3 ovarian. Besides, the growth in the assay on IGROV1 ovarian is 104% (inactive); in the assay with OVCAR-3 ovarian, 90.1% (inactive); in the assay on HS 578T breast, 105% (inactive); with NCI/ADR-RES ovarian, 84.1% (inactive); with T-47D breast, 83.3% (inactive); in the assay on BT-549 breast it was 98.6% (inactive). Moreover, the growth in the assay on MDA-MB-435 melanoma is 104% (inactive); in the assay on SW-620 colon, 96.6% (inactive); with MCF7 breast it was 86.6% (inactive); in the assay on HCT-116 colon, 99.6% (inactive); in the assay with HCC-2998 colon, 121% (inactive); with KM12 colon it was 104% (inactive).

Consider `Cc1c(CC(=O)OCCO)cc(-c2ccc(Cl)cc2)n1-c1ccccc1`, for which the growth is 91.2% (inactive) in the assay on SR leukemia; 72.1% (inactive) with RPMI-8226 leukemia; 92.4% (inactive) in the assay with OVCAR-8 ovarian; 99.6% (inactive) in the assay with OVCAR-5 ovarian; 68.9% (inactive) in the assay on OVCAR-4 ovarian; 110% (inactive) with SK-OV-3 ovarian. Further, the growth was 104% (inactive) with IGROV1 ovarian; 108% (inactive) with OVCAR-3 ovarian; 106% (inactive) in the assay on HS 578T breast; 99.5% (inactive) in the assay with NCI/ADR-RES ovarian; 72.3% (inactive) in the assay with T-47D breast; 109% (inactive) with BT-549 breast. For the same compound, the growth in the assay on MDA-MB-435 melanoma was 98.7% (inactive); in the assay on SW-620 colon, 104% (inactive); with MCF7 breast it was 93% (inactive); with HCT-116 colon it was 102% (inactive); in the assay with HCC-2998 colon, 118% (inactive); with KM12 colon, 99.1% (inactive).

Consider `C=C(c1ccc(C(=O)O)cc1)c1cc2c(cc1C)C(C)(C)CCC2(C)C`, for which the growth in the assay with SR leukemia was 46.1% (inactive) and 84.9% (inactive); with RPMI-8226 leukemia, 2.66% (active) and 61% (inactive); in the assay with OVCAR-8 ovarian it was 77% (inactive) and 80.6% (inactive); with OVCAR-5 ovarian it was 91% (inactive) and 79.7% (inactive); with OVCAR-4 ovarian, 95.4% (inactive) and 86.9% (inactive); with SK-OV-3 ovarian, 88.7% (inactive) and 77.8% (inactive). Further, the growth with IGROV1 ovarian was 98.9% (inactive) and 79.8% (inactive); in the assay on OVCAR-3 ovarian, 88.8% (inactive) and 82.6% (inactive); in the assay on HS 578T breast, 126% (inactive) and 68.1% (inactive); in the assay with NCI/ADR-RES ovarian, 71.9% (inactive) and 72.9% (inactive); in the assay on T-47D breast it was 93.8% (inactive) and 75.7% (inactive); in the assay on BT-549 breast, 55.4% (inactive). Further, the growth in the assay on MDA-MB-435 melanoma is 95.9% (inactive) and 84% (inactive); in the assay on SW-620 colon it was 113% (inactive) and 97.6% (inactive); in the assay on MCF7 breast, 75.9% (inactive) and 63.6% (inactive); in the assay on HCT-116 colon it was 71.3% (inactive) and 50% (inactive); in the assay on HCC-2998 colon, 78.6% (inactive) and 76.1% (inactive); in the assay on KM12 colon, 59.2% (inactive) and 36.3% (inactive).

Take `O=C(Cc1ccc(F)cc1)c1ccccc1`: the growth was 100% (inactive) in the assay on SR leukemia; 95.9% (inactive) with RPMI-8226 leukemia; 104% (inactive) in the assay on OVCAR-8 ovarian; 122% (inactive) in the assay with OVCAR-5 ovarian; 109% (inactive) with OVCAR-4 ovarian; 108% (inactive) in the assay with SK-OV-3 ovarian. Further, the growth with IGROV1 ovarian is 107% (inactive); with OVCAR-3 ovarian it was 129% (inactive); in the assay on HS 578T breast, 94% (inactive); with NCI/ADR-RES ovarian it was 108% (inactive); in the assay on T-47D breast, 112% (inactive); in the assay with BT-549 breast, 97.2% (inactive). The growth is 106% (inactive) in the assay on MDA-MB-435 melanoma; 110% (inactive) in the assay with SW-620 colon; 103% (inactive) in the assay on MCF7 breast; 103% (inactive) with HCT-116 colon; 106% (inactive) with HCC-2998 colon; 111% (inactive) in the assay with KM12 colon.
